The full list was thinned out, with hits kept by preference.
HBB splicing: hemoglobin beta splicing modulation. HBB splicing reporter cell assay, activation; EGFP reporter with mutant IVS2-654 intron; response scale: normalised to 500 nM splice-correcting PNA. Potency, µM (titrated, usually from 46.1 µM), without a hit: top-dose activation, usual class: activators. 0.06% of 65,000 active; further: potency means the concentration at half of the fitted maximal effect; 0% is about no effect
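HeLa cells stably expressing EGFP interrupted by mutant beta-globin intron 2 (IVS2-654), 500/well in 2% FCS. Treated with compound for 2 days at 37C. Splicing correction scored as total well GFP intensity (488 nm excitation, 500-520 nm emission); 500 nM antisense PNA served as control.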
CRE Fsk mod: CRE-bla signaling modulation under forskolin stimulation; 2.5% of 71,000 active; Potency, µM (titrated, usually from 38.2 µM), for the others: at the highest dose activity change, negative = inhibition, usual class: activators; CHO CRE-bla reporter (cAMP response element driving beta-lactamase), forskolin EC10, beta-lactamase ratio; active means well fitted activation curve with a large enough effect in the signal ratio, with a control signal flat, not every such curve was filed as active; inconclusive means small, poorly fitted or top-dose-only effect, or effect the other way, or a change in a side signal; the % refers to the signal ratio; further: potency means the concentration at half of the fitted maximal effect; % of control where 0% means no effect
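Using CellSensor CRE-bla CHO cells in Opti-MEM with 0.5% dialyzed FBS, compounds were titrated with EC10 NKH 477 for 3 h at 37 °C. CCF4 ratio (460/530 nm) gave %Activity; AC50 derived.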
GFP derepression: derepresses silenced GFP locus in mouse C127i cells | mouse C127i GFP locus derepression, cytometry, 30 h | Potency, µM (top dose mostly 46.1 µM), for inactives: at the top dose GFP derepression (activation) | 0.09% of 68,000 active | AID 597; further: % of control where 0% means no effect
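Derepression screen: silenced CMV-GFP reporter in murine C127i cells, 30 h compound incubation at 37 C, washed cells imaged by laser-scanning cytometer to enumerate GFP-expressing objects of 20 to 120 um.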
Imprint erasure: induces erasure of genomic imprints in mouse ES cells | mouse ES Peg3-LacZ reporter, beta-gal luminescence, 40 h | Potency, µM (top dose mostly 60.7 µM), inactives show at the highest dose activity change, positive = activation, hits mostly activators | 0.02% of 110,000 active; further: potency means the concentration at half of the fitted maximal effect
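Each well holds 300 Peg3LacZ-Neo (maternal) female ES cells incubated 40 h at 37C, 5% CO2. LacZ is measured by BetaGlo luminescence, with AC50 and maximum efficacy derived from dose-response curves.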
IkB signaling: suppresses IkB signaling in ABC-DLBCL reporter cells; 0.04% of 110,000 active; ABC-DLBCL IkBa-CBG/CBR dual luciferase ratio, 4 h; response scale: scaled: untreated 0%, proteasome inhibitor 100%; Potency, µM (titrated, usually from 57.1 µM), for inactives: top-dose IkBa stabilization activation; active means well fitted curve in the direction sought with a large enough effect in the signal ratio, not every such curve was filed as active; inconclusive means small, poorly fitted or top-dose-only effect, or a change in a side signal; the % refers to the signal ratio;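 further: potency means the concentration at half of the fitted maximal effect; the direction sought is a rising ratio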
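Luminescence ratio of IκBα-fused green versus native red beetle luciferase in OCI-Ly3 cells, 4 h post-doxycycline with compound; red signal alone, scaled from basal (0%) to zero light (-100%), flagged nonspecific or cytotoxic effects.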
The depositor's hits bear a star; ? = inconclusive; . = no result shown; [ ] = remark or other dose. Unless noted, the call rests on the fitted dose curve; in most records, active means well fitted curve in the direction sought with a large enough effect; inconclusive means small, poorly fitted or top-dose-only effect, or another doubt; inactive means no such curve, though single readings can be large; an effect the other way counts as inactive or inconclusive.

SMILES	HBB splicing	CRE Fsk mod	GFP derepression	Imprint erasure	IkB signaling
COc1ccc(CNc2oc(-c3cccc4ccccc34)nc2C#N)cc1	-0.7%[0.369 µM]	10µM*	-1.6%	-12.6%	4.7%
CCn1nc(C(=O)OCC(=O)N2CCc3ccccc32)c2ccccc2c1=O	-0.5%	?	0.0%	-8.8%	-2.0%
CN1CCN(c2ncnc3ccc(-c4ccccc4C#N)cc23)CC1	-1.7%	10µM*	-2.9%[9.22 µM]	-12.3%	-1.3%[11.4 µM]
Cc1ccc2cc3c(NC(=O)C(C)C)nn(C)c3nc2c1	-1.3%[0.369 µM]	15.8µM*	1.6%	-3.9%	-1.6%
CCCc1c(OCCCOc2ccc(OCC(=O)O)cc2)ccc(CC=O)c1O	.	0.1µM*	1.4%	-8.0%	?
CCOC(=O)c1c(C)n(C)c2ccc(OCC(O)CN3C(=O)c4ccccc4S3(=O)=O)cc12 (centres undefined)	0.5%	2µM*	12.9%	-5.3%	0.2%
CC(C)Sc1ncc(Cl)c(C(=O)Nc2ccc(S(=O)(=O)N3CCCCC3)cc2)n1	.	.	.	8.5%[10.9 µM]	?
Cc1nc(N2CCC(C(N)=O)CC2)c2nnn(Cc3ccccc3)c2n1	.	4.9%	-1.0%	2.9%	0.8%
Cc1cc(C(F)F)n2ncc(C(=O)NC3CCCCCC3)c2n1	0.2%	?	2.6%	-9.3%	-1.8%
Cc1nc(N2CCN(Cc3ccc4c(c3)OCO4)CC2)c2oc3ccccc3c2n1	4.5%	10µM*	-2.6%	-19.7%	?
COc1ccc(-c2noc(-c3ccc(C)cc3Cl)n2)cc1OC	.	.	.	-18.7%[10.9 µM]	0.0%
COC(=O)c1ccc(CSc2nc3c(cnn3-c3ccc(C)cc3)c(=O)[nH]2)o1	-1.3%	6.31µM*	1.4%	-10.1%	-1.3%
CS(=O)(=O)Nc1cccc(-c2nc(N3CCNCC3)c3ccccc3n2)c1	0.9%	12.6µM*	0.5%[9.22 µM]	-20.4%	-2.9%[11.4 µM]
CCOc1ccc(C2C(C#N)=C(N)SC(N)=C2C#N)cc1OCC	.	7.94µM*	-1.9%	-4.4%	0.9%
Cc1ccnc(SCC(=O)Nc2oc(-c3ccccc3)c(-c3ccccc3)c2C#N)n1	-2.2%	10µM*	0.0%	-22.3%	5.5%
Cc1nc(N2CCCC2)c2nnn(Cc3ccccc3Cl)c2n1	.	2.51µM*	-3.1%	-13.6%	-1.0%
CCCN(CCC)S(=O)(=O)c1ccc2c(c1)N(CC(=O)NC(C)c1ccccc1)C(=O)CS2 (centres undefined)	.	.	.	-15.5%[10.9 µM]	?
COc1ccccc1N1CCN(c2nc(C)nc3c2oc2ccccc23)CC1	-3.7%[0.369 µM]	1.58µM*	15.2%	-45.4%	?
Cc1ccc(N2CC(NC(=O)c3ccc(S(=O)(=O)N4CCCC4)cc3)CC2=O)cc1C (centres undefined)	.	.	.	-5.6%[10.9 µM]	-0.5%
CN(C)c1ncnc2ccc(-c3cccnc3)cc12	0.8%	3.16µM*	-2.9%[9.22 µM]	?	-3.8%[11.4 µM]
CN(C)c1nc(-c2ccoc2)nc2ccccc12	-0.8%	12.6µM*	-0.6%[9.22 µM]	-3.7%	-1.7%[11.4 µM]
CCOC(=O)c1c(NC(=O)Nc2ccc(F)cc2)sc(C(=O)N(C)C)c1C	.	.	.	-4.8%[10.9 µM]	-1.4%
Cc1ccc(-c2nnc3ccc(SCC(=O)Nc4cc(C)on4)nn23)cc1	-0.2%	?	0.0%	-2.8%	-3.4%
c1ccc(Cn2nnc3c(N4CCCC4)ncnc32)cc1	.	10µM*	1.0%	-2.3%	-2.7%
Cc1nc(NC2CCCCC2)c2nc(-c3ccccc3)n(CCCN3CCOCC3)c2n1	-1.8%	10µM*	.	-21.6%	.
SMILES	HBB splicing	CRE Fsk mod	GFP derepression	Imprint erasure	IkB signaling
CNc1oc(-c2ccco2)nc1C#N	-0.3%[0.369 µM]	8.0%	2.2%	1.4%	0.5%
Cc1ccc(-c2nn(C)c(=O)c3ccccc23)cc1S(=O)(=O)NCCO	2.4%	10µM*	4.8%	-3.2%	3.4%
N#C[C@@H](Cc1ccc(O)c(O)c1)C(=O)N1CCc2ccccc21	0.8%	?	-1.1%	.	1.5%
CCN(c1ccccc1)c1ccc2cc(S(=O)(=O)N3CCCC3)ccc2n1	.	.	.	-8.4%[10.9 µM]	0.8%
COC(=O)c1cc(NC(=O)CCc2c(C)nc3c(c(C)nn3C(C)(C)C)c2C)cc(C(=O)OC)c1	.	.	.	14.1%[10.9 µM]	-0.2%
CCCCOc1ccc(C2=NC(c3ccncc3)=Nc3ccc(Br)cc3N2)cc1	.	.	.	-2.4%[10.9 µM]	-1.4%
Cc1nn(-c2ccccc2)c2sc(C(=O)NC3CCCCC3)cc12	-2.3%	?	0.0%	-8.7%	0.5%
Oc1c(C(c2ccc(Cl)cc2Cl)N2CCN(Cc3ccccc3)CC2)sc2nc(-c3ccco3)nn12 (centres undefined)	.	.	.	10.0%[10.9 µM]	?
CCC(Oc1ccc(F)cc1)C(=O)Nc1nc(-c2ccc(F)cc2)ns1 (centres undefined)	.	.	.	-9.9%[10.9 µM]	?
CCC(C)NC(=O)c1c(N)n(/N=C/c2cccnc2)c2nc3ccccc3nc12 (centres undefined)	-1.4%[1.84 µM]	0.631µM*	-3.2%	4.4%	?
CCC(=O)N1CCc2cc(OC)c(OC)cc2C1COc1ccc(C(=O)OC)cc1 (centres undefined)	-4.7%[0.369 µM]	3.98µM*	9.1%	-7.9%	?
COc1cccc(Nc2ncc3nc(-c4ccc(F)cc4)c(=O)n(C[C@H]4CCCO4)c3n2)c1	2.0%	?	-2.7%[9.22 µM]	.	3.4%[11.4 µM]
CCc1nn(CC(=O)N(CC)Cc2ccccc2)c(=O)c2cc3occc3n12	.	.	.	14.9%[10.9 µM]	0.0%
CC(C)CCn1c(Sc2nc3ccccc3s2)nc2c1c(=O)[nH]c(=O)n2C	.	10µM*	3.1%	-16.1%	1.4%
O=C(CC1Nc2ccccc2NC1=O)c1ccccc1 (centres undefined)	6.4%	?	0.0%	-62.0%	?
NC1(C(=O)O)CCc2cc(C(=O)O)ccc21 (centres undefined)	.	.	.	-6.3%	.
CCC(O)c1nc2ccccc2n1Cc1cc(C)ccc1C (centres undefined)	.	.	.	-4.5%[10.9 µM]	?
CCCCCSc1nc2c(c(=O)[nH]c(=O)n2C)n1CCc1ccccc1	-0.1%	2.51µM*	.	-4.8%	2.6%
CCn1nc(NC(=O)c2cccnc2)c2cc3cccc(C)c3nc21	-0.6%	-1.0%	0.0%	-7.1%	-2.4%
Cc1nc(C)c(-c2csc(Nc3cccnc3)n2)s1	-0.2%	10µM*	-1.6%	-5.5%	2.5%
CCn1cc(C(=O)Nc2cccc(NC(C)=O)c2)c2cc(OC)c(OC)cc2c1=O	1.9%	?	0.0%	-3.9%	-0.4%
Cc1ccc(OCC(=O)NCC2(N3CCOCC3)CCCCC2)cc1C	.	.	.	-10.9%[10.9 µM]	?
CCc1nc(N)c(C#N)c(-c2ccco2)c1C	-0.3%[9.22 µM]	10µM*	-1.9%	-6.0%	-1.8%
CCc1ccc(-n2nc(C)c3c(C(=O)Nc4cc(OC)cc(OC)c4)cc(C)nc32)cc1	.	.	.	-2.7%[10.9 µM]	?
CCCCc1c2ccccc2nc2[nH]c3ccccc3c12	0.9%	5.01µM*	.	-14.3%	.
COC(=O)c1ccc(Cn2cnc3c(cnn3-c3ccc(Cl)cc3)c2=O)o1	1.0%	6.31µM*	1.2%	-11.1%	2.2%

Assay outcomes deposited in PubChem BioAssay by National Center for Advancing Translational Sciences (NCATS).
